Screens from PubChem BioAssay.
A549 tox-1 – counter-screen for Nrf2 inhibitors: cytotoxicity in A549 cells | 0.16% of 390,000 active | AID 504648 | Potency, µM (top dose mostly 46 µM), for inactives: at the highest dose activity change, negative = cytotoxicity, usual class: inhibitors | A549 ARE-Fluc cells, CellTiter-Fluor viability, 18-24 h; also: % is scaled to controls: 0 for no effect and ±100 for the full control effect
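A549 ARE_Fluc cells in 5% FBS OPTI-MEM were exposed to compounds in concentration-response for 18-24 h at 37 deg C. Viability was read by CellTiter-Fluor fluorescence (Ex 405/Em 525) after 30 min, before the luciferase read.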
Nrf2 block – blocks Nrf2 signaling; A549 ARE-Fluc reporter, luciferase luminescence, 18-24 h; Potency, µM (top dose mostly 46 µM), for the others: at the top dose activity change, negative = inhibition, hits mostly inhibitors; 2.1% of 360,000 active; also: % is scaled to controls: 0 for no effect and ±100 for the full control effect; nearly all actives have a fitted effect of over 60% in size
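Quantitative HTS in A549 cells stably bearing an antioxidant response element-firefly luciferase construct. Inhibition of Nrf2-driven transcription was scored by luminescence after 18-24 h of compound exposure at 37 °C.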
Nrf2 activator – activates Nrf2 signaling; AREc32 ARE-luciferase reporter (MCF7-derived line), luminescence, 24 h; Potency, µM (titrated, usually from 46.1 µM), for the others: top-dose activation, actives largely listed as activators; 0.31% of 410,000 active; also: % of control where 0% means no effect; nearly all actives have a fitted effect of over 65% in size
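Cells of the AREc32 ARE-luciferase line are plated in OPTI-MEM containing 5% FBS and left overnight at 37 deg C. Compounds are pinned in, incubation continues 24 hr, and firefly luciferase signal is then measured.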
S2 tox – reduces viability in counter-screen for ATXN expression inhibitors; S2 cells (HEK-293 line with an ATXN2-luciferase reporter) viability, CellTiter-Fluor protease fluorescence, 24 h; Potency, µM (titrated, usually from 56.7 µM), hits mostly cytotoxic; 0.49% of 400,000 active; also: nearly all actives have a fitted effect of over 40% in size
ATXN2 expr inh – reduces ATXN2 reporter expression in HEK-293 cells. HEK-293 ATXN2-luciferase reporter, luminescence, 24 h. Potency, µM (highest dose often 57 µM), for inactives: at the highest dose activity change, negative = inhibition, hits mostly inhibitors. 0.72% of 360,000 active. AID 1745845; also: % is scaled to controls: 0 for no effect and ±100 for the full control effect; nearly all actives have a fitted effect of over 55% in size
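ATXN2-luciferase reporter cells (luciferase flanked by upstream and downstream ATXN2 gene portions) were treated 24 h at 37 °C with compounds at up to 57 uM. SteadyGlo luminescence gave expression; GF-AFC fluorescence gave viability.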
FLuc counter 3 – blocks purified firefly luciferase in Nrf2 counterscreen | shares compounds with Nrf2 block | purified firefly luciferase, luminescence inhibition | Potency, µM (top dose mostly 57.5 µM), inactives show at the top dose activity change, negative = inhibition, most hits filed as inhibitors | 4% of 1,400 active | AID 720522; also: % is scaled to controls: 0 for no effect and ±100 for the full control effect; nearly all actives have a fitted effect of over 65% in size
Target sequence (P08659 whole entry, looked up): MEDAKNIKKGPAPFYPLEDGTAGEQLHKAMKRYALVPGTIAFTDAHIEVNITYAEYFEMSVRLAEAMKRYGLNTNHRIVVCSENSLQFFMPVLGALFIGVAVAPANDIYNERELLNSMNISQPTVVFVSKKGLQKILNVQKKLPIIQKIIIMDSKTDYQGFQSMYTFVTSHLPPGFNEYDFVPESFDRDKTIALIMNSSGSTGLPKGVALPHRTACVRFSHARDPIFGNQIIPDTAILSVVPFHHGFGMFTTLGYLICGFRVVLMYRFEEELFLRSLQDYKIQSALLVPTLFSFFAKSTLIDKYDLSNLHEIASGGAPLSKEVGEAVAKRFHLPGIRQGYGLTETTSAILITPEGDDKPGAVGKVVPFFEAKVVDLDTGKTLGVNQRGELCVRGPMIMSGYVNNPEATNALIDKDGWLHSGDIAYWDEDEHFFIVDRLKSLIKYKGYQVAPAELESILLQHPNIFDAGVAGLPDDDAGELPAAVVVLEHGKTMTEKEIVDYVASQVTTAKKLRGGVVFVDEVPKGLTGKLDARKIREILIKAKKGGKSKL
A549 tox-2 – A549 cytotoxicity, Nrf2 inhibitor counterscreen. shares compounds with Nrf2 block. A549 ARE-Fluc cells, cytotoxicity counterscreen. Potency, µM (highest dose often 46.1 µM), for inactives: top-dose activity change, negative = cytotoxicity, hits mostly inhibitors. 2% of 1,400 active. AID 720523;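 also: cells exposed to compounds for 18 to 24 hours; % is scaled to controls: 0 for no effect and ±100 for the full control effect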
Nrf2 ARE inh – Nrf2 inhibition confirmed, A549 ARE-luciferase; Potency, µM (series often up to 46.1 µM), without a hit: at the top dose activity change, negative = inhibition, actives largely listed as inhibitors; AID 720524; 74% of 1,400 active; A549 ARE-firefly luciferase reporter, luminescence; shares compounds with Nrf2 block; also: % is scaled to controls: 0 for no effect and ±100 for the full control effect; nearly all actives have a fitted effect of over 65% in size
The depositor's hits bear a star. This is a sample that favours compounds with a hit; in the whole collection about 2.9% have one here. Calls follow the shape of the dose curve; as a rule, active = well fitted curve in the direction sought with a large enough effect; inconclusive = small, poorly fitted or top-dose-only effect, or another doubt; inactive = no such curve, though single readings can be large; an effect the other way counts as inactive or inconclusive. Potency is read from the fitted curve at half-maximal effect.

What do the screens show for `CN(C)C(=O)Oc1c(Cl)cc(Cl)c2cccnc12`?
A549 tox-1: 2%; Nrf2 block: -9%; Nrf2 activator: 0%; S2 tox: inactive; ATXN2 expr inh: 5%

What do the screens show for `Cc1ccc(Cn2nc(C)c(C=O)c2Cl)cc1`?
A549 tox-1: 5%; Nrf2 block: 15%; Nrf2 activator: 0%; S2 tox: inconclusive; ATXN2 expr inh: 13%

What do the screens show for `CN1c2ccc([N+](=O)[O-])cc2CC2(C(=O)NC(=O)N(c3ccc(Br)cc3)C2=O)C1c1ccccc1` (configuration not stated)?
A549 tox-1: -20%; Nrf2 block: 0%; Nrf2 activator: 2%; S2 tox: inactive; ATXN2 expr inh: -10%

How did CC1CCC/C=C/C2CC(O)CC2C(O)/C=C/C(=O)O1 (configuration not stated) do in these assays?
A549 tox-1: inconclusive; Nrf2 block: 0.26µM*; Nrf2 activator: 0%; S2 tox: inconclusive; ATXN2 expr inh: inconclusive; FLuc counter 3: 3%; A549 tox-2: inconclusive

How did O=C(O)c1[nH]c(=O)[nH]c(=O)c1F do in these assays?
A549 tox-1: -10%; Nrf2 block: inconclusive; Nrf2 activator: 0%; S2 tox: inactive; ATXN2 expr inh: -15%

Results for CCN(C(=O)COC(=O)c1cn(C)c2ccccc12)c1ccc(F)cc1 ?
A549 tox-1: 14%; Nrf2 block: -38%; Nrf2 activator: 0%

How did O=C1C(=O)c2cccc3cccc1c23 do in these assays?
A549 tox-1: 1%; Nrf2 block: 11%; Nrf2 activator: 0%; S2 tox: inconclusive; ATXN2 expr inh: inconclusive

What do the screens show for `CCOc1cc(C=C2C(=O)NC(=O)NC2=O)ccc1OS(=O)(=O)c1ccccc1`?
A549 tox-1: -2%; Nrf2 block: -12%; Nrf2 activator: 0%; S2 tox: inactive; ATXN2 expr inh: 0%

Results for CC12CCC(O)CC1CCC1C2CCC2(C)C(C3=CC(=O)OC3)CCC12O (configuration not stated) ?
A549 tox-1: inconclusive; Nrf2 block: 0.41µM*; Nrf2 activator: -1%; S2 tox: inconclusive; ATXN2 expr inh: 0.84µM*; FLuc counter 3: 1%; A549 tox-2: inconclusive; Nrf2 ARE inh: 0.26µM*

What do the screens show for `Cc1cc2ccccc2n1-c1ccc(C(=O)N2CCC(C(=O)NCc3ccc(Cl)cc3)CC2)s1`?
A549 tox-1: -15%; Nrf2 block: 7.3µM*; Nrf2 activator: 0%; FLuc counter 3: -1%; A549 tox-2: -20%; Nrf2 ARE inh: 8.2µM*

Results for COC(=O)[C@@H](c1ccccc1)C1CCCCN1 (some centres not stated) ?
A549 tox-1: -7%; Nrf2 block: 11%; Nrf2 activator: 0%; S2 tox: inactive; ATXN2 expr inh: 2%
